HCMV antiviral: inhibitors of human cytomegalovirus. HFF cells, HCMV-luciferase reporter, 72 h; stronger effect = lower value. activity change, negative = inhibition, % at 57.5 µM. actives 4.5% (n = 410,000). AID 1259415; in the data active = activity change below about -60%; inconclusive = no clear call, values can overlap the other calls; inactive = above about -39%
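Compounds were evaluated in HFFs infected with an HCMV luciferase reporter virus (MOI 1 PFU/cell). Luciferase in lysates collected 72 h post infection served as the replication measure.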
Lassa entry inh: blocks Lassa virus binding to or entry into cells; Lassa virus pseudotype entry inhibition, cell reporter; Potency, µM (top dose mostly 37.9 µM), usual class: inhibitors; actives 1.2% (n = 300,000); AID 540256; calls by dose curve; tested in HEK293 cells; also: nearly all actives have a fitted effect of over 50% in size
Marburg entry inh: inhibitors of Marburg virus binding or cell entry; AID 540276; Potency, µM (titrated, usually from 37.8 µM), most hits filed as inhibitors; actives 1.8% (n = 300,000); Marburg virus pseudotyped entry inhibition, cell reporter; calls by dose curve; tested in HEK293 cells
Vaccinia mCherry: inhibitors of vaccinia virus infection (mCherry reporter signal); actives 0.63% (n = 310,000); Vaccinia virus mCherry reporter infection, fluorescence; Potency, µM (doses to about 36.5 µM), usual class: inhibitors; calls by dose curve; tested in A549 cells; also: nearly all actives have a fitted effect of over 35% in size
HCV inh: HCV inhibition | Huh7.5.1 HCVcc-Cre infection, luciferase reporter, 44 h | actives 3.4% (n = 340,000) | Potency, µM (top dose mostly 41.8 µM), most hits filed as inhibitors | AID 651820
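After 44 h co-culture of compound, cells and HCVcc-Cre (~0.5 moi), substrate is added for 15 min at room temperature and luciferase measured over 15 sec. Cells were seeded at 1,000/well and pre-cultured 4 h.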
VACV Venus inh: vaccinia inhibition (Venus reporter) | Vaccinia virus Venus reporter expression, fluorescence | Potency, µM (doses to about 36.5 µM), most hits filed as inhibitors | AID 720580 | actives 0.46% (n = 330,000); calls by dose curve; tested in A549 cells; also: nearly all actives have a fitted effect of over 30% in size
HCV confirm: confirmation of hepatitis C virus inhibitors | HCVcc-Cre infectious virus cell assay, luciferase, inhibition | shares compounds with HCV inh | actives 78% (n = 640) | Potency, µM (series often up to 41.8 µM), actives largely listed as inhibitors; also: nearly all actives have a fitted effect of over 80% in size
HCV host tox: toxic to HCV host cells, flagging false HCV inhibitors; shares compounds with HCV inh; Potency, µM (titrated, usually from 41.8 µM), usual class: inhibitors; actives 22% (n = 640); HCV host cell line cytotoxicity counterscreen;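 also: 44 h compound exposure; nearly all actives have a fitted effect of over 55% in size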
Large screens that a line does not name were inactive (follow-up assays come after a bar, where shown). Hits are enriched below; roughly 7.8% of the tested compounds scored in any of these assays. Unless noted, calls follow the shape of the dose curve; as a rule, active = well fitted curve in the direction sought with a large enough effect; inconclusive = small, poorly fitted or top-dose-only effect, or another doubt; inactive = no such curve, though single readings can be large; an effect the other way counts as inactive or inconclusive.

COc1ccc(CC(=O)Nc2cccc(-c3nnc(-c4ccc(C)cc4)o3)c2)cc1OC	HCMV antiviral -93, Lassa entry inh inconclusive, Marburg entry inh 9.2µM, HCV inh 3.2µM | HCV confirm 6.3µM | HCV host tox inactive
CCOC(=O)CC(=O)CSc1nc2sc(C)cc2c(=O)n1Cc1ccco1	HCV inh inconclusive | HCV confirm 11µM | HCV host tox inactive
Cc1ccc(C)c2nc(SCC(=O)N3CCCc4ccccc43)c(C#N)cc12	HCV inh 6.3µM (no result: Vaccinia mCherry, VACV Venus inh) | HCV confirm 7µM | HCV host tox inactive
O=C(Nc1nc2c(Cl)cccc2s1)C1CC1	none (no result: Lassa entry inh, Marburg entry inh, Vaccinia mCherry, VACV Venus inh)
Cc1ccc(-n2nc3c(N4CCC(C(=O)N5CCN(C)CC5)CC4)nnc(C)c3c2C)cc1	HCMV antiviral inconclusive, HCV inh 4.5µM (no result: Lassa entry inh, Marburg entry inh, Vaccinia mCherry, VACV Venus inh) | HCV confirm 16µM | HCV host tox inactive
Cc1ccc(C(=O)Nc2ccccc2N2CCCCC2)cc1[N+](=O)[O-]	HCV inh 2.2µM (no result: Lassa entry inh, Marburg entry inh) | HCV confirm 16µM | HCV host tox 28µM
COc1ccc(C)cc1NCc1ccc([N+](=O)[O-])cc1	Lassa entry inh inconclusive, HCV inh inconclusive
Cc1ccc2cc(CNCc3cccc4ccccc34)c(N3CCC(O)CC3)nc2c1	none (no result: HCMV antiviral, Lassa entry inh, Marburg entry inh, HCV inh)
CN(CC(=O)NCCc1ccc(S(N)(=O)=O)cc1)Cc1ccc(Cl)cc1Cl	HCMV antiviral -86, Marburg entry inh inconclusive, HCV inh 7.1µM | HCV confirm 8.9µM | HCV host tox 18µM
Cc1ccc(S(=O)(=O)CCC(=O)Nc2cc(C)on2)cc1	none (no result: Lassa entry inh, Marburg entry inh, HCV inh)
CCN1/C(=C/c2ccc3cc(C)cc(C)c3[n+]2CC)Sc2cc(C)ccc21	HCMV antiviral -100, HCV inh 7.1µM (no result: Lassa entry inh, Marburg entry inh, Vaccinia mCherry, VACV Venus inh) | HCV confirm 7.9µM | HCV host tox 7.9µM
COc1ccc(CNC(=O)c2cnn(-c3ccc(C)cc3)c2-n2cccc2)cc1OC	Vaccinia mCherry inconclusive, VACV Venus inh inconclusive (no result: Marburg entry inh, HCV inh)
C=C(c1ccccc1Cl)[n+]1ccccc1	HCMV antiviral -60, Marburg entry inh inconclusive, HCV inh 4.5µM, VACV Venus inh inconclusive | HCV confirm 7µM | HCV host tox 25µM
CCCCOc1cccc(-c2cc(C(=O)NNC(=S)NCC)c3ccccc3n2)c1	none (no result: HCV inh)
COc1cnc(-c2ccccn2)nc1Oc1ccccc1Cl	HCV inh inconclusive (no result: Vaccinia mCherry, VACV Venus inh)
CCC(Cc1ccccc1)NC(=O)c1ccc2nc(N3CCC(C)CC3)sc2c1 (stereo not given)	Marburg entry inh inconclusive (no result: HCV inh)
O=C(Nc1ccccc1)c1ccc(S(=O)(=O)N2CCCCC2)cc1	HCMV antiviral inconclusive, HCV inh inconclusive (no result: Lassa entry inh, Marburg entry inh)
CC(C)N(Cc1ccccc1)C(=O)CCS(=O)(=O)c1cc2c(cc1Cl)NC(=O)CO2	none (no result: Marburg entry inh, HCV inh)
CSc1nc2cc(Oc3cccc(Cl)c3Cl)c(Cl)cc2[nH]1	HCV inh 7.9µM (no result: Lassa entry inh, Marburg entry inh) | HCV confirm inconclusive | HCV host tox inactive
CC(C)Cc1ccc(C(C)C(=O)Nc2ccccc2O)cc1 (stereo not given)	HCMV antiviral -82, Lassa entry inh inconclusive, Marburg entry inh inconclusive, Vaccinia mCherry inconclusive, HCV inh 4.5µM | HCV confirm 4.4µM | HCV host tox 10µM
CC(C)c1ccccc1NC(=O)Cn1c(-c2ccccc2Cl)nc2ccccc21	HCV inh 2.5µM | HCV confirm inconclusive | HCV host tox inactive
O=C1/C(=C/c2ccccc2)C[C@@]2(O)[C@H]3Cc4ccc(O)c5c4[C@@]2(CCN3CC2CC2)C1O5 (stereo not given in full)	Vaccinia mCherry inconclusive, HCV inh 3.2µM, VACV Venus inh 10µM (no result: HCMV antiviral, Lassa entry inh, Marburg entry inh) | HCV confirm 6.3µM | HCV host tox 10µM
CN(C)CCCNC(=S)N(CCN(C)C)Cc1cc2cc3c(cc2[nH]c1=O)OCCO3	Marburg entry inh inconclusive
OC(c1cc(-c2ccc(C(F)(F)F)cc2)nc(C(F)(F)F)c1)C1CCCCN1 (stereo not given)	HCMV antiviral -102, Vaccinia mCherry inconclusive, HCV inh 5µM, VACV Venus inh 11µM (no result: Lassa entry inh, Marburg entry inh) | HCV confirm 14µM | HCV host tox inconclusive
CCCc1ccc(C2C3=C(CC(C)(C)CC3=O)NC3=C2C(=O)c2ccccc23)cc1 (stereo not given)	HCMV antiviral inconclusive, Lassa entry inh inconclusive, Marburg entry inh inconclusive, HCV inh 2.2µM, VACV Venus inh inconclusive | HCV confirm 11µM | HCV host tox inconclusive
COc1ccc([N+](=O)[O-])cc1NC(=O)CSc1nc(C)cc(C)n1	HCMV antiviral inconclusive, Marburg entry inh inconclusive, HCV inh inconclusive
Clc1ccc(-c2nc3ccccc3nc2-c2ccccc2)cc1	none
CCc1ccccc1NC(=O)c1cc2c(Cl)nc3ccccc3c2s1	none (no result: HCV inh)
O=C1CC(c2ccccc2)Cc2[nH]c(=O)c(C(=O)O)cc21 (stereo not given)	none (no result: HCMV antiviral, Lassa entry inh, Marburg entry inh, HCV inh)
Clc1ccc2nc(-c3ccc(Br)s3)cn2c1	Lassa entry inh 8.2µM, Marburg entry inh inconclusive, HCV inh inconclusive (no result: Vaccinia mCherry, VACV Venus inh) | HCV confirm 6.3µM | HCV host tox inconclusive
Cc1cc(C)n(-c2ccc(C(=O)Nc3ccc4c(c3)OCCO4)cc2)n1	HCV inh inconclusive (no result: Vaccinia mCherry) | HCV confirm inconclusive | HCV host tox inactive
CCOC(=O)C1=C(CN2CCN(c3ccc(OC)cc3)CC2)NC(=O)NC1c1ccc(Cl)cc1 (stereo not given)	HCMV antiviral inconclusive, Lassa entry inh inconclusive, Marburg entry inh inconclusive (no result: HCV inh)
O=C(Cc1csc(Nc2nc(=S)[nH]c3ccccc23)n1)N1CCN(c2cccc(C(F)(F)F)c2)CC1	HCV inh 5.6µM (no result: Lassa entry inh) | HCV confirm 13µM | HCV host tox 13µM
COCCNC(=O)CSc1nc(-c2ccc(OC)c(OC)c2)cc(C(F)(F)F)n1	HCV inh inconclusive
COc1ccc([N+](=O)[O-])cc1NC(=O)CSc1ccc2ccccc2c1	HCMV antiviral inconclusive, HCV inh inconclusive | HCV confirm 13µM | HCV host tox inconclusive
Cn1c(=O)c2c(nc(SCC(=O)NCc3ccc4c(c3)OCO4)n2Cc2ccc(Cl)cc2)n(C)c1=O	HCV inh 2.5µM (no result: Vaccinia mCherry, VACV Venus inh) | HCV confirm 3.5µM | HCV host tox inactive
CCN(C(=O)COc1cc(=O)n(C)c2ccccc12)c1cccc(C(F)(F)F)c1	Marburg entry inh inconclusive (no result: HCV inh)
O=C(Cn1c(SCC(=O)Nc2ccc(F)cc2)nc2ccccc21)NCc1ccc(F)cc1	Lassa entry inh inconclusive (no result: Marburg entry inh, HCV inh)
CC(C)CCn1c(=O)c2sccc2n2c(CCCC(=O)NCCc3ccccc3)nnc12	none (no result: Marburg entry inh, HCV inh)
COc1ccc(NC(=O)COC(=O)c2c3c(nc4ccccc24)CCCC3)cc1Cl	HCMV antiviral inconclusive, Lassa entry inh inconclusive, Marburg entry inh inconclusive, Vaccinia mCherry inconclusive, HCV inh 4.5µM, VACV Venus inh inconclusive | HCV confirm 5µM | HCV host tox 31µM
COc1ccc(N2C(=O)[C@@H]3C[C@H]2CN3Cc2cccn2-c2ccccn2)cc1Cl	none (no result: HCMV antiviral, Lassa entry inh, Marburg entry inh, HCV inh)

Bioassay records from PubChem BioAssay.
